Results on 11 sequences are retold here after PMC8384837, “Expanding the binding specificity for RNA recognition by a PUF domain”.

Common to all, as to test: yeast three-hybrid, YBZ-1, SC-Leu-His + 0.5 mM 3-AT, 4 days
Common to all, as to conditions: tags: N-Gal4 AD-HA kept; label: inside an RPR1-promoter hybrid RNA with tandem MS2 sites; ssRNA

One test concerns the target PUM1 PUF domain R5-LKL (Homo sapiens, UniProt Q14671 828-1176, C1007L;R1008K;Q1011L). The gist of the method: (§1)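 Each repeat of the Pumilio-1 PUF domain was randomized at its three base-contacting residues, and these libraries were co-expressed from a centromeric plasmid with matching RNA elements in strain YBZ-1. After four days on SC-Leu (input) or SC-Leu-His + 0.5 mM 3-AT (selection), the repeat regions were PCR-amplified and Illumina-sequenced. The interaction score compares variant frequency between input and selection as a log change, computed in log2 with a pseudocount of 1 for absent variants.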

In a further test the target is PUM1 PUF domain R7-RRH (Homo sapiens, UniProt Q14671 828-1176, S1079R;N1080R;E1083H). The gist of the method: as §1
The next test concerns the target PUM1 PUF domain R7-ISS (Homo sapiens, UniProt Q14671 828-1176, S1079I;N1080S;E1083S). Summed up: as §1
Another test addresses PUM1 PUF domain R3-SCP (Homo sapiens, UniProt Q14671 828-1176, C935S;R936C;Q939P). The gist of the method:
as §1

In the next test the target is PUM1 PUF domain R3-FRR (Homo sapiens, UniProt Q14671 828-1176, C935F;Q939R). Summed up:
as §1

Another test concerns the target PUM1 PUF domain R3-GIR (Homo sapiens, UniProt Q14671 828-1176, C935G;R936I;Q939R). The gist of the method:
as §1

The next test deals with PUM1 PUF domain R3-AAE (Homo sapiens, UniProt Q14671 828-1176, C935A;R936A;Q939E). Summed up: as §1
Another test concerns the target PUM1 PUF domain R3-TRC (Homo sapiens, UniProt Q14671 828-1176, C935T;Q939C). Summed up:
as §1

In a further test the target is PUM1 PUF domain R3-RVN (Homo sapiens, UniProt Q14671 828-1176, C935R;R936V;Q939N). The gist of the method:
as §1

In a further test the target is PUM1 PUF domain R3-RPD (Homo sapiens, UniProt Q14671 828-1176, C935R;R936P;Q939D). The gist of the method: as §1
The next test concerns the target PUM1 PUF domain R4-EHG (Homo sapiens, UniProt Q14671 828-1176, N971E;Q975G). Summed up:
as §1

The next test concerns the target PUM1 PUF domain R5-LHD (Homo sapiens, UniProt Q14671 828-1176, C1007L;R1008H;Q1011D). Summed up:
as §1

In the next test the target is T1, PUM1 PUF domain R6-SFK (Homo sapiens, UniProt Q14671 828-1176, N1043S;Y1044F;Q1047K).
T1 sequence: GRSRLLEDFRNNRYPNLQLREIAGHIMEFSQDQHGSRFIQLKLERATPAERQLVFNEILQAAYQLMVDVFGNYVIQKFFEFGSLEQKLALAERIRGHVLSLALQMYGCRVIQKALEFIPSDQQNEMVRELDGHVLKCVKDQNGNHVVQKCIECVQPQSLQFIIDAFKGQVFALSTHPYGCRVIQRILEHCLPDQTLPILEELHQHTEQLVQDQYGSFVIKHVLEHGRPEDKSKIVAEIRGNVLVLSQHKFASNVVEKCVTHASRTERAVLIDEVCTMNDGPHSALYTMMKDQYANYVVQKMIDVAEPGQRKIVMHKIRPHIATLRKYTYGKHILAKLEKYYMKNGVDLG
The gist of the method: as §1

For the next test, the target named is PUM1 PUF domain R3-LYI (Homo sapiens, UniProt Q14671 828-1176, C935L;R936Y;Q939I). Summed up:
as §1

In a further test the target is PUM1 PUF domain R4-RMQ (Homo sapiens, UniProt Q14671 828-1176, N971R;H972M). The gist of the method: as §1
The target of the next test is PUM1 PUF domain R4-FNM (Homo sapiens, UniProt Q14671 828-1176, N971F;H972N;Q975M). The gist of the method: as §1
The target in a further test is PUM1 PUF domain R8-PWI (Homo sapiens, UniProt Q14671 828-1176, N1122P;Y1123W;Q1126I). The gist of the method:
as §1

A further test concerns the target PUM1 PUF domain R2-PFQ (Homo sapiens, UniProt Q14671 828-1176, N899P;Y900F). Summed up: as §1

For “GGCUAGAACUAGUGGAUCCCCCGGCGCCCGGCGGCUCGAGCCCGGGUAAGUGUCAAUAGUCUGCAUGCCGCCGGGCGCCAUGCCUGCAGGUCGACUCUAGAAAACAUG”, the binding signal in the test with PUM1 PUF domain R5-LKL is 4 log2 enrichment (interaction score).
As to “GGCUAGAACUAGUGGAUCCCCCGGCGCCCGGCGGCUCGAGCCCGGGUAAGUCUAAAUAGUCUGCAUGCCGCCGGGCGCCAUGCCUGCAGGUCGACUCUAGAAAACAUG”, the binding signal in the test with PUM1 PUF domain R7-RRH was 4.29 log2 enrichment (interaction score).
For “GGCUAGAACUAGUGGAUCCCCCGGCGCCCGGCGGCUCGAGCCCGGGUAAGUUUAAAUAGUCUGCAUGCCGCCGGGCGCCAUGCCUGCAGGUCGACUCUAGAAAACAUG”, the figures for the binding signal with PUM1 PUF domain R7-RRH and with PUM1 PUF domain R7-ISS were 5.13 log2 enrichment (interaction score) and 3.84 log2 enrichment (interaction score), respectively.
Regarding “GGCUAGAACUAGUGGAUCCCCCGGCGCCCGGCGGCUCGAGCCCGGGUAAGUGUAAGUAGUCUGCAUGCCGCCGGGCGCCAUGCCUGCAGGUCGACUCUAGAAAACAUG”, the binding signal with PUM1 PUF domain R3-SCP was 3.88 log2 enrichment (interaction score); with PUM1 PUF domain R3-FRR, 5.43 log2 enrichment (interaction score); in the test with PUM1 PUF domain R3-GIR, 3.07 log2 enrichment (interaction score); in the test with PUM1 PUF domain R3-AAE, 3.07 log2 enrichment (interaction score); with PUM1 PUF domain R3-TRC, 2.14 log2 enrichment (interaction score).
Take “GGCUAGAACUAGUGGAUCCCCCGGCGCCCGGCGGCUCGAGCCCGGGUAAGUGUAAUUAGUCUGCAUGCCGCCGGGCGCCAUGCCUGCAGGUCGACUCUAGAAAACAUG”: the binding signal is 3.31 log2 enrichment (interaction score) with PUM1 PUF domain R3-SCP; 4.09 log2 enrichment (interaction score) with PUM1 PUF domain R3-RVN; 2.42 log2 enrichment (interaction score) in the test with PUM1 PUF domain R3-FRR; 1.55 log2 enrichment (interaction score) in the test with PUM1 PUF domain R3-GIR; 3.79 log2 enrichment (interaction score) in the test with PUM1 PUF domain R3-RPD.
As for “GGCUAGAACUAGUGGAUCCCCCGGCGCCCGGCGGCUCGAGCCCGGGUAAGUGUAAAUAGUCUGCAUGCCGCCGGGCGCCAUGCCUGCAGGUCGACUCUAGAAAACAUG”, the binding signal was 2.3 log2 enrichment (interaction score) with PUM1 PUF domain R4-EHG; 3.26 log2 enrichment (interaction score) with PUM1 PUF domain R3-TRC; 3.18 log2 enrichment (interaction score) with PUM1 PUF domain R5-LHD; 6.49 log2 enrichment (interaction score) in the test with PUM1 PUF domain R6-SFK; 4.35 log2 enrichment (interaction score) with PUM1 PUF domain R3-LYI; 3.34 log2 enrichment (interaction score) with PUM1 PUF domain R4-RMQ.
With “GGCUAGAACUAGUGGAUCCCCCGGCGCCCGGCGGCUCGAGCCCGGGUAAGUGUACAUAGUCUGCAUGCCGCCGGGCGCCAUGCCUGCAGGUCGACUCUAGAAAACAUG”, the figures for the binding signal with PUM1 PUF domain R4-EHG and with PUM1 PUF domain R4-FNM were 2.82 log2 enrichment (interaction score) and 2.87 log2 enrichment (interaction score), respectively.
As for “GGCUAGAACUAGUGGAUCCCCCGGCGCCCGGCGGCUCGAGCCCGGGUAAGCGUAAAUAGUCUGCAUGCCGCCGGGCGCCAUGCCUGCAGGUCGACUCUAGAAAACAUG”, the binding signal in the test with PUM1 PUF domain R8-PWI was 4.09 log2 enrichment (interaction score).
As to “GGCUAGAACUAGUGGAUCCCCCGGCGCCCGGCGGCUCGAGCCCGGGUAAGUGUGAAUAGUCUGCAUGCCGCCGGGCGCCAUGCCUGCAGGUCGACUCUAGAAAACAUG”, the binding signal with PUM1 PUF domain R5-LHD is 2.82 log2 enrichment (interaction score).
“GGCUAGAACUAGUGGAUCCCCCGGCGCCCGGCGGCUCGAGCCCGGGUAAGUGUAUAUAGUCUGCAUGCCGCCGGGCGCCAUGCCUGCAGGUCGACUCUAGAAAACAUG”: the binding signal with PUM1 PUF domain R4-FNM is 3.46 log2 enrichment (interaction score).
Consider “GGCUAGAACUAGUGGAUCCCCCGGCGCCCGGCGGCUCGAGCCCGGGUAAGUGUAAAAAGUCUGCAUGCCGCCGGGCGCCAUGCCUGCAGGUCGACUCUAGAAAACAUG”, for which the binding signal in the test with PUM1 PUF domain R2-PFQ was 4.24 log2 enrichment (interaction score).
